A short description of test [1]: rapamycin-like changes in RPL19A-GFP expression – cell-based, S. cerevisiae, multiplex flow cytometry, primary screen (AID 1862; in the data active means percent of DMSO control GFP below about 86%;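 further: lower values mimic rapamycin by blocking the RPL19A rise seen in DMSO cells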). The following applies: S. cerevisiae RPL19A-GFP strain, flow cytometry fluorescence, 3 h; at 10 µM; stronger effect = lower value. (A flow cytometer gives signals particle by particle.)
The nature of test [2]: TOR pathway GLN3 branch reporter MEP2-GFP changes – S. cerevisiae, multiplex flow cytometry, primary screen (AID 1867;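 active means GFP response, as percent of the DMSO control, above the screen-wide mean plus 3 SD, about 139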;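 further: median GFP channel fluorescence of barcode-gated MEP2-GFP cells measured by flow cytometry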). The following applies: S. cerevisiae MEP2-GFP strain, 3 h, at 10 µM, stronger effect = higher value, 100% means same as DMSO wells.
Test [3] is described as follows: TOR pathway RTG branch CIT2 reporter changes – S. cerevisiae, GFP fusion, multiplex flow cytometry, primary screen (AID 1870;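 active means percent response above a set limit, the screen-wide mean plus 3 SD, cut at about 130% in these data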;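 further: barcoded CIT2-GFP strain pooled with four other GFP strains with rapamycin as positive control; median GFP fluorescence per well over plate mean of DMSO wells so 100% = DMSO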). The following applies: S. cerevisiae CIT2-GFP expression, 3 h, at 10 µM, stronger effect = higher value.
The nature of test [4]: TOR pathway LAP4-GFP level changes – S. cerevisiae, multiplex flow cytometry, primary screen (AID 1873;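 active means GFP signal, as percent of the solvent control, above the screen mean plus 3 SD, about 149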). The following applies: S. cerevisiae LAP4-GFP expression, 3 h, at 10 µM, stronger effect = higher value.
The nature of test [5]: yeast AGP1-GFP level changes, GLN3 branch – cell-based, multiplex flow cytometry, S. cerevisiae, primary screen (AID 1887;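 active means GFP signal above the screen-wide mean plus 3 SD, that is over about 124.5% of the solvent control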;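 further: AGP1-GFP fusion strain of S. cerevisiae within a five-strain barcoded multiplex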). The following applies: 3 h, at 10 µM, stronger effect = higher value.
Test [6] in a line: reduced mouse 2C T cell binding to pMHC/ICAM-1 vesicles – MLPCN validation set, flow cytometry, LFA-1/ICAM-1 modulator project, pilot screen (AID 2523;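 active means response below a set limit, under 55% cells CD8-positive and vesicle-bound, and CD8 cells' 90th-percentile brightness under 279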;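 on vesicle binding response: mean PE anti-B7-1 fluorescence of CD8+ cells relative to row control; 100% = QL9-loaded vesicles with DMSO vehicle in the same plate row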). The following applies: 2C mouse CD8+ T cells, at 7 µM, stronger effect = lower value; double positive events: measured here: CD8+/vesicle+ event percentage.
Test [7] has as its target Integrin beta-1 (Homo sapiens) + Integrin alpha-4 (Homo sapiens) (UniProt P13612+P05556). Briefly: alpha4beta1 integrin LIBS antibody binding reduction – U937 cells, HUTS-21 mAb, flow cytometry, validation set, VLA-4 allosteric modulator project, pilot screen (AID 2674;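 active means inhibition above 50%, about 3 SD of the validation set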;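 further: antibody binding induced by the VLA-4 ligand LDV present at three times its Kd; 0% = LDV ligand with antibody and no compound and 100% = antibody without LDV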). The following applies: HUTS-21 LIBS mAb binding, at 6.7 µM, stronger effect = higher value, binding induced by LDV ligand.

Test [8] can be described thus: calorie-restriction mimetic ROS inhibitors, yeast – validation compound set, pilot screen (AID 2706;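 active means superoxide response below 65% of plate, a cut near 3 SD across the whole screen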;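 further: yeast exposed to compound for one week at 30 degrees C before staining; 100% = mean of all compound wells on the same plate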). To be noted: S. cerevisiae aging, superoxide DHE fluorescence; at 10 µM; stronger effect = lower value.
Test [9] deals with Beta-adrenergic receptor kinase 1 (Homo sapiens) (UniProt P25098). Briefly: GRK2 binders displacing RNA aptamer, biochemical, validation, human GRK2, bead flow cytometry (AID 488806). To be noted: bead-bound GRK2, FAM-aptamer displacement, at 10 µM, stronger effect = higher value.
Sequence of Beta-adrenergic receptor kinase 1 (Homo sapiens) (P25098 whole entry, looked up): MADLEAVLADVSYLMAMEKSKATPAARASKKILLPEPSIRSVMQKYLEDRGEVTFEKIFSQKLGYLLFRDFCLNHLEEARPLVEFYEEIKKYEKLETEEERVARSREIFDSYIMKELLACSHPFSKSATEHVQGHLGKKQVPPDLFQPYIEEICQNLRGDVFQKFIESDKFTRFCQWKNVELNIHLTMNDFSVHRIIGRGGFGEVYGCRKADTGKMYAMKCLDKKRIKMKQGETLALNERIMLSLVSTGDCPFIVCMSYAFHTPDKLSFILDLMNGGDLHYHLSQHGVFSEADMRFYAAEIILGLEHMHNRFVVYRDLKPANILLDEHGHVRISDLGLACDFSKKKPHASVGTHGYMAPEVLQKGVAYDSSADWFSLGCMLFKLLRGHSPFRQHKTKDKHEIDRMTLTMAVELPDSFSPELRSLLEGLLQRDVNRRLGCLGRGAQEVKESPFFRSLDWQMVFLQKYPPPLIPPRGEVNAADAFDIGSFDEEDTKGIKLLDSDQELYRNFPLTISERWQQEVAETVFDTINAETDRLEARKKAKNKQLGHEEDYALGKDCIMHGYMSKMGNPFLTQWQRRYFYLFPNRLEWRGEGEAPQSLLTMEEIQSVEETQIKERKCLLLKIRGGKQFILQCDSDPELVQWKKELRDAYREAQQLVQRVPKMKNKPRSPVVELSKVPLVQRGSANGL
Test [10] concerns the target Beta-2 adrenergic receptor (Homo sapiens) (UniProt P07550). In words: agonist-induced loss of surface beta2AR – cell-based, FAP fluorogen, flow cytometry, validation set, pilot screen (AID 504459;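 active means percent response above 42, roughly 3 SD of non-fluorescent test compounds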;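 further: agonist-driven loss of surface beta2AR via internalization measured by FAP dye flow cytometry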). To be noted: Am2.2-beta2AR cells, at 10 µM, stronger effect = higher value.
For test [11], the target named is AP-2 complex subunit beta (Homo sapiens) (UniProt P63010). In words: beta-arrestin/AP2 interaction blockers – biochemical, validation set, GST-AP2 beads, flow cytometry, pilot screen (AID 504541;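 active means inhibition above 54%, about 3 SD of non-fluorescent compounds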;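 further: AP2 carries R879A mutation and is captured from E. coli lysate; bead-bound FITC arrestin peptide fluorescence measuring arrestin peptide binding to AP2; 0% = DMSO wells and 100% = excess unlabeled arrestin peptide control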). To be noted: FITC arrestin peptide, at 10 µM, stronger effect = higher value, AP2 beta2 appendage fragment, R879A mutant.
Sequence of AP-2 complex subunit beta (Homo sapiens) (P63010 whole entry, looked up, the tested form may be a part, one chain of several): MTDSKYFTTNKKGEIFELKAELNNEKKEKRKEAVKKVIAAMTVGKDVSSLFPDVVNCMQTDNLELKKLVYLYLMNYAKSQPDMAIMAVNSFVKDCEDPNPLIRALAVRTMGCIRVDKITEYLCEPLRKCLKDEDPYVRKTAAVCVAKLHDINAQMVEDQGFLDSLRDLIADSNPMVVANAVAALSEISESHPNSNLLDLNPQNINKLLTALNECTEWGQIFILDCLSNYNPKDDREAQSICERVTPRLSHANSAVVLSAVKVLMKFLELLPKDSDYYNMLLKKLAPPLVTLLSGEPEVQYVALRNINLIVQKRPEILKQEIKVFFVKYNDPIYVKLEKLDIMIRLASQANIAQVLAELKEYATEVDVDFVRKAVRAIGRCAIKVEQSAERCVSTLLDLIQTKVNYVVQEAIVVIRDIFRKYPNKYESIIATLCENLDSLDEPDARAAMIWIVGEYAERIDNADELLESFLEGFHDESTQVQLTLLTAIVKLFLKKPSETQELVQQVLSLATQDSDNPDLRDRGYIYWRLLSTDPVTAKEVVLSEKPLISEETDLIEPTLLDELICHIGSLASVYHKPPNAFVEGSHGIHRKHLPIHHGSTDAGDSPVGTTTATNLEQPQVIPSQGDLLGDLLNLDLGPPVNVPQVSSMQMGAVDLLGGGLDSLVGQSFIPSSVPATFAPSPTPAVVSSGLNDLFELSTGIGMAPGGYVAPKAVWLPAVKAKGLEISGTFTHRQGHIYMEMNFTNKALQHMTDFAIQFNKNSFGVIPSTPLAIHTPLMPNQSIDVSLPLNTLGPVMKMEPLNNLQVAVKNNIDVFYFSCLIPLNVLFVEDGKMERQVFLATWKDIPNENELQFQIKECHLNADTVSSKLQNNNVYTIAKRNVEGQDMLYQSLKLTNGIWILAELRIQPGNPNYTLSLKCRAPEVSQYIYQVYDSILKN
Test [12] can be described thus: cytosolic pH regulators acting via V-ATPase – S. cerevisiae, pHLuorin, HTS validation (AID 504600; in the data active means response above about 15%;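 further: plate controls were DMSO for no effect and reference compound for full effect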). The following applies: V-ATPase proton transport, at 10 µM, stronger effect = higher value.
Test [13] concerns anti-desmoglein-3 scFv antibody binding to human DSG3. Briefly: blockers of pathogenic pemphigus antibody–desmoglein-3 binding – biochemical, validation compound set, bead-based, flow cytometry, pilot screen (AID 588368;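 active means binding below the plate cutoff, the plate median minus 3 SD, with a reading above zero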;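 further: signal is the median channel fluorescence of bead-bound GFP antibody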). The following applies: Protein G beads, DSG3-Fc, scFv-GFP binding, at 10 µM, stronger effect = lower value.
The nature of test [14]: Nile Red efflux blockade in pump-expressing yeast – validation compound set, multiplex, phenotypic, pilot screen (AID 588506;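 active means efflux inhibition above 0.42, the validation set average plus 4 SD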;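 further: Nile Red retained in cells so higher fluorescence means more efflux inhibition; 0 = negative control wells and 1 = enniatin B 25 µM full block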). The following applies: S. cerevisiae pump-expressing triplex, Nile Red efflux flow cytometry; at 10 µM; stronger effect = higher value; the pumps come from Candida albicans.
Test [15] deals with ATP-binding cassette sub-family B member 6 (Homo sapiens) (UniProt Q9NP58). In words: blockers of ABCB6-driven porphyrin uptake – K562-ABCB6 cells, flow cytometry, validation set, pilot screen (AID 588550;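 active means inhibition above the screen-wide mean plus 3 SD, about 51%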;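 further: 0% = DMSO wells and 100% = benzethonium chloride 70 µM positive control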). The following applies: K562-ABCB6 porphyrin accumulation, 1 h, at 10 µM, stronger effect = higher value.
Sequence of ATP-binding cassette sub-family B member 6 (Homo sapiens) (Q9NP58 whole entry, looked up): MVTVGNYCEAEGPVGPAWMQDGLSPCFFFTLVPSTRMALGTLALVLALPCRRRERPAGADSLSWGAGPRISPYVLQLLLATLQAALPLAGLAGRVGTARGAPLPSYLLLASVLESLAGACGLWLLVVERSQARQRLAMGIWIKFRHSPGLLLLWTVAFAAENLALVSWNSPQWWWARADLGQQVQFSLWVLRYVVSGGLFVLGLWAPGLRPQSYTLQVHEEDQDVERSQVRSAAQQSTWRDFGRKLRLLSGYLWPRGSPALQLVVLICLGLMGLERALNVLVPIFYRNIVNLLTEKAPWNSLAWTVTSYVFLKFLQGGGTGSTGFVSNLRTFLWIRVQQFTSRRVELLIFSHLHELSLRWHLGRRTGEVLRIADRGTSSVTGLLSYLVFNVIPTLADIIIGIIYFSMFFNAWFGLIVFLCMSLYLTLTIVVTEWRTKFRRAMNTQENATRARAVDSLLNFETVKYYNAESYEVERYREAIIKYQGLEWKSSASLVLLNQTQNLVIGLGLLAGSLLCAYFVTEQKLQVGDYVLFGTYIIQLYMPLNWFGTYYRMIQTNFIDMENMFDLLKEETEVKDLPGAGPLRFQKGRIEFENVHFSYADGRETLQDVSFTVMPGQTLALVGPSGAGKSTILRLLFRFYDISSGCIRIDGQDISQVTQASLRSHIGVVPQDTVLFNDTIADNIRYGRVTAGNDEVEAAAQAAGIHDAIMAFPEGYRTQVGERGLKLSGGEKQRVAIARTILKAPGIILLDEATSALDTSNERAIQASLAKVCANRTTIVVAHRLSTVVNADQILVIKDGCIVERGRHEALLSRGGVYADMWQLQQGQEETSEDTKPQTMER
Test [16] can be described thus: AML differentiation inducers, ER-HoxA9 marrow cells – cell-based, GFP/MAC1 double positive, flow cytometry, validation set, primary screen (AID 588685;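 active means differentiation response of at least 50%, scaled between solvent and reference control, from cells with both markers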;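 further: compound exposure lasts four days before antibody staining and flow analysis; 0% = DMSO wells and 100% = 5 µM fulvestrant positive control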). To be noted: stronger effect = higher value, normalized: vehicle 0, fulvestrant 100.

SMILES strings stand for the structures. Records with an inconclusive call do not appear. Active and inactive are the calls of the source.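 How the source made its calls, unless noted: active means aptamer binding inhibition above 30%, about 3 SD of noise from non-fluorescent compounds; inactive means inhibition at or below 30%.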

The inhibition is the drop in the measured response relative to a control, in per cent.

Sequence of Beta-2 adrenergic receptor (Homo sapiens) (P07550 whole entry, looked up): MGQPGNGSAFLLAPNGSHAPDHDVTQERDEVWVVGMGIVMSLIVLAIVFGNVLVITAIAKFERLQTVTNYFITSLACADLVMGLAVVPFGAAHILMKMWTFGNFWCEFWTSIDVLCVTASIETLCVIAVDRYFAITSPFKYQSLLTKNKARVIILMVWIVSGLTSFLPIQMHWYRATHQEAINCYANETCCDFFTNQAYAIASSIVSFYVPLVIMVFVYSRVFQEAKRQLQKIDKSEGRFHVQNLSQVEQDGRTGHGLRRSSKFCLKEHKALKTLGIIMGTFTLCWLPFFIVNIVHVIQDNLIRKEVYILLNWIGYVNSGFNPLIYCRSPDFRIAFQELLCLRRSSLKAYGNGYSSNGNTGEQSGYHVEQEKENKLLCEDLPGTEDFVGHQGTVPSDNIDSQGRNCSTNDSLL
Sequence of Integrin beta-1 (Homo sapiens) + Integrin alpha-4 (Homo sapiens) (P05556 whole entry, looked up): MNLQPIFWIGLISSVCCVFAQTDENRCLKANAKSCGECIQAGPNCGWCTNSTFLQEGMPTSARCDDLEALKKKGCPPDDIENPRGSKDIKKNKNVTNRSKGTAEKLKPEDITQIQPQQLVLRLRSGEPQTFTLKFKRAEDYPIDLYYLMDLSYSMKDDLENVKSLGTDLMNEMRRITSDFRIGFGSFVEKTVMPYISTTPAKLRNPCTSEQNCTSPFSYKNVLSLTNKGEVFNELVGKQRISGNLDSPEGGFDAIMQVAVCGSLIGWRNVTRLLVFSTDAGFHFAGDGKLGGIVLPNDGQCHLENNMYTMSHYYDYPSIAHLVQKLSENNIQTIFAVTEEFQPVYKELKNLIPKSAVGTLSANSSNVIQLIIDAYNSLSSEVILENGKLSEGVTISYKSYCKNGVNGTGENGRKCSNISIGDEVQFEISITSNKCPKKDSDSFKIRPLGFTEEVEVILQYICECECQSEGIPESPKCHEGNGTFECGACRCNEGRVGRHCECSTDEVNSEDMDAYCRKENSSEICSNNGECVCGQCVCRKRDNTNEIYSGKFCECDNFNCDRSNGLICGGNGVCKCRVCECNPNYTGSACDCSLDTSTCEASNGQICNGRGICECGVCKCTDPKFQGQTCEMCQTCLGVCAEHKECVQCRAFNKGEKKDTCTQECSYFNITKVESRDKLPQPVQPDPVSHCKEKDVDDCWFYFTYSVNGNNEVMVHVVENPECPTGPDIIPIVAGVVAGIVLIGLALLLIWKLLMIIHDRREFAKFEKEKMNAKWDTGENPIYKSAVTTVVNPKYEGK
Sequence of Integrin beta-1 (Homo sapiens) + Integrin alpha-4 (Homo sapiens) (P13612 whole entry, looked up): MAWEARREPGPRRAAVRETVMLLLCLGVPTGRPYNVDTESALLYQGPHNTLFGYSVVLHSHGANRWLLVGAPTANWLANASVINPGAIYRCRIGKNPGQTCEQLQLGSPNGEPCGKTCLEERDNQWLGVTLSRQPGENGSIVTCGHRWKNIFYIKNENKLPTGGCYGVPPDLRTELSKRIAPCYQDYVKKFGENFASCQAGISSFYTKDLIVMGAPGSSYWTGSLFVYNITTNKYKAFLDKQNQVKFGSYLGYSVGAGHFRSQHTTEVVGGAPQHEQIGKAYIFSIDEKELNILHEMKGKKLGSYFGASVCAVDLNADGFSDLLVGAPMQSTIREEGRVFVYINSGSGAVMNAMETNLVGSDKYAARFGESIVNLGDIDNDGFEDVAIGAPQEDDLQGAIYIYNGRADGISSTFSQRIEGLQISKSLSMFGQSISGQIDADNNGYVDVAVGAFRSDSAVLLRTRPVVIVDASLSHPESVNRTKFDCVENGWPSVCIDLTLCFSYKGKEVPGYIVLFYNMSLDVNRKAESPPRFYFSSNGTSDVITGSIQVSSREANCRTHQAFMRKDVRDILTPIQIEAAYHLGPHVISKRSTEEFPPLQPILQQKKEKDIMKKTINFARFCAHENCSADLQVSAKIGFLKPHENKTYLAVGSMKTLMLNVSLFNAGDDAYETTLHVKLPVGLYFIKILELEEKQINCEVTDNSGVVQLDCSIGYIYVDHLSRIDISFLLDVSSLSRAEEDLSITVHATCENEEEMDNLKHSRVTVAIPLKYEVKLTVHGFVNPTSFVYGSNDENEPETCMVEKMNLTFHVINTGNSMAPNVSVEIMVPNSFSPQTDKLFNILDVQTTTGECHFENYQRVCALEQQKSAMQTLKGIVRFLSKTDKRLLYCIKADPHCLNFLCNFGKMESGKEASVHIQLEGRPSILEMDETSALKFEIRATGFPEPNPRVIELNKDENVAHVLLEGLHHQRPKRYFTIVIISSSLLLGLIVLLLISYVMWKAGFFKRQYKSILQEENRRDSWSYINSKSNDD

Take `O=C(CCCN1C(=O)/C(=C\c2cccc(Br)c2)SC1=S)Nc1cccnc1`: in test [1], the percent of DMSO control GFP is 94.2% (inactive). The GFP response vs DMSO in [2] was 104% (inactive); in [4], 120% (inactive). Further, the percent response of DMSO control in [3] is 95.8% (inactive). Also, the GFP response, % of DMSO in test [5] is 95.8% (inactive). Further, in [6], the double positive events was 57.4%. Besides, the vesicle binding response in [6] was 211% (inactive). Besides, the values for the inhibition in test [7], in test [11] and in test [15] were 2.3% (inactive), -4.08% (inactive) and 5% (inactive), respectively. In addition, the superoxide response (% of plate) in test [8] was 98.5% (inactive). For the same molecule, the aptamer binding inhibition in [9] is 2% (inactive). In addition, the figures for the response in test [10] and in [12] were 10.2% (inactive) and -5.34% (inactive), respectively. Besides, the binding (% of control) in [13] was 101% (inactive). For the same molecule, the efflux inhibition (fraction of control) in test [14] was 0.01 (inactive). Moreover, the differentiation response in [16] is -12% (inactive).
Turning to `OCCN(Cc1nc(-c2ccc3c(c2)OCO3)no1)Cc1cccs1`, in [1], the percent of DMSO control GFP is 97.6% (inactive). The GFP response vs DMSO in test [2] is 102% (inactive); in [4], 109% (inactive). In test [3], the percent response of DMSO control is 91.3% (inactive). Further, in test [5], the GFP response, % of DMSO is 89.4% (inactive). The molecule also showed a double positive events in [6] of 65.7%. The vesicle binding response in test [6] was 118% (inactive). Also, the inhibition in test [7] was 9.63% (inactive); in test [11] it was -7.29% (inactive); in [15] it was 6% (inactive). For the same molecule, the superoxide response (% of plate) in test [8] is 88.2% (inactive). Moreover, the aptamer binding inhibition in [9] was 1% (inactive). For the same molecule, the values for the response in test [10] and in test [12] were 23.6% (inactive) and -1.85% (inactive), respectively. Further, the binding (% of control) in test [13] was 109% (inactive). Moreover, the efflux inhibition (fraction of control) in [14] is -0.28 (inactive). In test [16], the differentiation response is 15.9% (inactive).
For the molecule `COCCOC(=O)C1=C(N)OC2=C(C(=O)CCC2)C1c1cccnc1` (stereo not drawn), the percent of DMSO control GFP in [1] is 105% (inactive). The GFP response vs DMSO in test [2] is 105% (inactive); in test [4] it was 89.4% (inactive). Further, in test [3], the percent response of DMSO control was 100% (inactive). The GFP response, % of DMSO in [5] is 101% (inactive). In test [6], the double positive events was determined as 59.9%. Further, in test [6], the vesicle binding response is 89.9% (inactive). The values for the inhibition in [7], in [11] and in [15] were -5.64% (inactive), 4.01% (inactive) and -4% (inactive), respectively. For the same molecule, the superoxide response (% of plate) in [8] was 99.2% (inactive). Also, the aptamer binding inhibition in test [9] was 2% (inactive). Further, the response is -2.38% (inactive) in test [10] and 0.7% (inactive) in [12]. The binding (% of control) in [13] is 99.3% (inactive). The efflux inhibition (fraction of control) in test [14] was -0.1 (inactive). In addition, in test [16], the differentiation response was 7.09% (inactive).
Regarding `CCCCN1C[C@H](O)[C@@H](O)[C@H](O)[C@H]1CO`, in [1], the percent of DMSO control GFP was 102% (inactive). In addition, the figures for the GFP response vs DMSO in test [2] and in test [4] were 99.6% (inactive) and 103% (inactive), respectively. Further, the percent response of DMSO control in test [3] was 95.7% (inactive). In [5], the GFP response, % of DMSO was 113% (inactive). In test [6], this molecule came in with a double positive events of 64.9%. Moreover, the vesicle binding response in [6] is 203% (inactive). In addition, the inhibition in test [7] was 13.4% (inactive); in test [11] it was -12.1% (inactive); in test [15], 0% (inactive). Also, the superoxide response (% of plate) in [8] was 104% (inactive). Moreover, in [9], the aptamer binding inhibition is 5% (inactive). Also, the response in [10] is -17% (inactive); in test [12], 5.64% (inactive). Also, in test [13], the binding (% of control) was 104% (inactive). In addition, in test [14], the efflux inhibition (fraction of control) was -0.04 (inactive). Besides, in test [16], the differentiation response was 0.92% (inactive).

The values are drawn from PubChem BioAssay.
